Bioassay records as filed in PubChem BioAssay.
Only a selection was taken, and hits are over-represented in it overall.
Insulin prom up – insulin promoter activators in MIN6 cells, imaging, high-content screening, mouse beta cells; MIN6 insulin promoter-GFP reporter; active compounds read high; z-score at 5 µM; hit rate 0.3% among 190,000; AID 1625, 2009;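 active = z-score above 3 at 5 µM with at least 500 cells counted in the well; inconclusive = wells under 500 cells, flagged as cytotoxic or low count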
Insulin prom inh – inhibitors of insulin promoter-driven GFP, primary screen, imaging, TRM-6 cells (human fetal islet line), eGFP reporter, cell count. reporter expression induced with tamoxifen. inhibition, % at 2 µM. hit rate 0.9% among 130,000. AID 1273, 2008;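 active = inhibition above the mean plus 3 SD, with well images judged a real hit on visual review, cut at about 60% in these data, passing the limit was not always enough; inconclusive = inhibition over the cutoff but images rejected on review; inactive = inhibition not above the cutoff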
ROMK primary – ROMK potassium channel modulators, primary screen, cell-based, thallium flux, MLSMR library; Tet-inducible ROMK, thallium flux fluorescence; actives lie on both sides; B-score at 10 µM; hit rate 2% among 130,000; AID 1918, 2009;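 active = signal ratio slope over the read window, or its plate-corrected B-score, at least 3 SD from the plate mean, either direction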;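 note: B-score of the F/F0 ratio slope over 7 to 12 s after thallium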
Target sequence (P48048 whole entry, looked up): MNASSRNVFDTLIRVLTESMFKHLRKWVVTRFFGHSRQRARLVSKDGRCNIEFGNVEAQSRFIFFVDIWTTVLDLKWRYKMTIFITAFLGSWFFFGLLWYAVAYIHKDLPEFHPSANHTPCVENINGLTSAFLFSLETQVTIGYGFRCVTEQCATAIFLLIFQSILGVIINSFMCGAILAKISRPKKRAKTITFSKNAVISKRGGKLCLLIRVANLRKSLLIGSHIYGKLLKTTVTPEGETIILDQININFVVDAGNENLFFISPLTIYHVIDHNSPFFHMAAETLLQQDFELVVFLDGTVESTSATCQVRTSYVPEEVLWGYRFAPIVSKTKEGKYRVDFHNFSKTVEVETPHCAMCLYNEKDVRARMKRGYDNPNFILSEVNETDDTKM
HSV replic up – enhancers of HSV replication in host cells, fold increase, host cell viability | HSV replication augmentation in cells | maximum fold increase | hit rate 0.005% among 220,000 | AID 1956, 2009; in the data active = maximum fold increase above about 1.5; inconclusive = no clear call, values can overlap the other calls; tested in PC3 cells
Tb hexokinase – Trypanosoma brucei hexokinase 1 inhibitors, primary screen, biochemical, G6PDH-coupled NADH absorbance, MLSCN library; recombinant TbHK1, G6PDH-coupled NADH A340; inhibition, % at 10 µM; hit rate 0.11% among 220,000; AID 1430, 2008;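 active = inhibition of 50% or more in the single-dose primary screen; inactive = inhibition below 50%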
An asterisk follows results filed as active; i = inactive; ? = inconclusive; · = not tested or not shown.

SMILES	Insulin prom up	Insulin prom inh	ROMK primary	HSV replic up	Tb hexokinase
COc1ccc(OC)c(CNC(=O)Cc2c(C(=O)O)[nH]c3ccc(Cl)cc23)c1	1.3	78*	0.36	i	3
CCc1ccc2oc(=O)cc(CN(C)Cc3ccccc3)c2c1	-0.5	8	-3.1*	i	-1
CC(=O)c1ccc(O)c(CSC2=NCCS2)c1	-0.26	14	0.28	i	-18
Cc1nn2c(Nc3ccc(F)cc3)c3c(nc2c1-c1ccccc1)CCC3	-0.14	87*	·	i	-5
Cc1c(CNC(=O)c2cnn3c2NC(c2ccc(Br)cc2)CC3C(F)(F)F)cnn1C (stereo not given)	0.29	81*	0.99	i	-9
O=[N+]([O-])c1ccc(N=Nc2c(Cl)cc(O)cc2Cl)cc1	?	·	-8.8*	i	-12
COc1ccc(Cl)cc1-c1nc(-c2ccncc2)no1	0.45	81*	-0.019	i	-6
COc1ccc(CCc2nc(C)ccc2O)cc1	0.2	89*	-0.064	i	-10
Cc1cc(NS(=O)(=O)c2ccc(NC(=S)NC(=O)c3ccc(Br)cc3)cc2)no1	0.06	-14	1.4	i	-4
OC1(c2cn(Cc3ccccc3)nn2)CCCCC1	5.9*	·	·	i	0
CC(/C=N/NC(=O)Cc1cccn1C)=C\c1ccccc1	0.07	75*	0.1	i	-4
N=C1/C(=C/c2ccc(-c3cccc(C(=O)O)c3)o2)C(=O)N=C2SC=C(c3ccccc3)N12	0.26	·	2.3*	i	20
COC(=O)c1c(-c2ccc(OC)c(OC)c2)csc1N	0.83	80*	·	i	2
O=C(O)c1nn(CCSc2ccccc2F)c(=O)c2ccccc12	0.78	·	·	i	-5
O=C(Nc1nccs1)Oc1ccccc1	0.31	·	1.7	i	6
CC(C)(C)CC(=O)NCc1ccc(F)cc1	-0.26	73*	-0.25	i	-12
COc1ccc(OC)c(C2=NOC(C(=O)NCc3cccs3)C2)c1 (stereo not given)	-0.33	·	0.065	i	-8
CCN1/C(=C\C=C(C(C)=O)C(C)=O)Sc2ccccc21	7.7*	i	·	?	-6
CC1Cc2ccccc2N1C(=S)NC(=O)C1(C)CC1(Cl)Cl (stereo not given)	-0.16	9	13*	i	-11
Oc1c(/C=N/Nc2cccc3cccnc23)ccc2ccccc12	-0.13	73*	0.28	i	-8
COc1ccc(S(=O)(=O)N2CCCC2C(=O)Nc2ccc(O)cc2)cc1 (stereo not given)	0.77	-71	·	i	4
CCC(=O)N/C(N)=N/c1nc(C)c2cc(OC)ccc2n1	0.01	80*	·	i	-2
CCCn1cc(NC(=O)c2cc(-c3ccccc3)on2)cn1	·	15	5.6*	i	-2
O=c1c2c3c(sc2[nH]c(=S)n1Cc1ccco1)CCC3	-0.54	·	-5.5*	i	-5
O=C(Oc1ccc(OC(=O)C2CCC2)cc1)C1CCC1	0.36	35	0.83	i	2
SMILES	Insulin prom up	Insulin prom inh	ROMK primary	HSV replic up	Tb hexokinase
CCc1nc(NC(C)C)c2oc3ccccc3c2n1	·	89*	-0.47	i	-8
O=C(CO/N=C/c1ccc2c(c1)OCO2)Nc1cccc(Br)c1	-0.81	7	-0.45	i	0
CC(=O)C(C(C)=O)c1c(Cl)c(O)c(O)c2c(C(=O)c3ccccc3)coc12	-0.92	·	-3.4*	i	8
O=C(Nc1ccc(C(F)(F)F)cc1)c1cc(S(=O)(=O)NCC2COc3ccccc3O2)ccc1F (stereo not given)	0.43	7	-0.69	i	3
O=C(c1ccc(Cl)c(Cl)c1)N1CCC(=O)N(C(COCc2ccccc2)Cc2ccccc2)CC1 (stereo not given)	-0.48	-14	-1.9	i	-1
CC(C)c1nc2sc3c(=S)nc[nH]c3c2c2c1CCC2	-0.06	·	5.2*	i	-9
COC(=O)c1cccc(NC(=S)NC(C)C)c1	-0.06	·	1.1	i	-6
CC1(C)Cc2c(sc3nc[nH]c(=O)c23)CO1	-0.06	100*	0.21	i	0
O=c1nc2sc3ccccc3n2c(=O)n1-c1ccc(Cl)cc1	-0.33	·	-1.5	i	-1
O=C(O)CCC(=O)Nc1nnc(C(F)(F)F)s1	-0.24	7	·	i	5
COc1ccc(C(=O)C(CN2CCOCC2)c2ccccc2)cc1 (stereo not given)	-3.7	92*	0.018	i	-1
COCCNc1nnc(SC(C)C(=O)Nc2ccc(-c3nc4ccc(C)cc4s3)cc2)s1 (stereo not given)	-0.55	·	·	i	-29
Cc1ccc(S(=O)(=O)/C(C#N)=C/c2c(N3CC(C)OC(C)C3)nc3c(C)cccn3c2=O)cc1 (stereo not given)	-0.36	3	-0.91	i	-18
Cc1nn(CCCC(=O)Nc2nccs2)c(C)c1[N+](=O)[O-]	-0.16	-43	·	i	-3
CCOn1c(=O)c(-c2cccs2)[n+]([O-])c2ccccc21	·	29	·	i	11
Cc1c(Cl)cccc1NC(=O)C(=O)NNC(=O)c1ccccc1F	0.98	·	10*	i	-11
CC(=O)NC(C)C(=O)OCC(=O)Nc1ccc(Br)cc1 (stereo not given)	1.8	89*	0.56	i	-11
O=S(=O)(c1ccc(Cl)s1)N1CCN(Cc2ccccc2)CC1	0.48	-16	-1.9	i	5
NC(=O)c1ccccc1N/C=C/C(=O)c1ccc(Cl)cc1Cl	-0.1	74*	·	·	-24
COc1ccc(NC(=O)c2ccc(-c3ccc([N+](=O)[O-])cc3)o2)cc1	·	·	-0.42	i	-12
CCOc1cc(C2C(C(=O)c3ccc(C)cc3)=C(C(=O)OC)Nc3nnnn32)ccc1O (stereo not given)	0.35	6	0.4	2.1*	-9
COCCCNC(=O)c1cn(CC(C)C)c(=O)c2c1c1ccccc1n2C	0.02	-61	-0.74	i	-13
CCNC(=O)COc1ncnc2scc(-c3ccc(F)cc3)c12	-0.29	-6	0.057	i	-5
N#C/C(=C\c1ccc2c(c1)OCCO2)C(=O)NC1CCCCC1	-0.19	·	·	i	-5
COc1coc(C(O)CN)cc1=O (stereo not given)	-0.14	13	1.9	i	-1
SMILES	Insulin prom up	Insulin prom inh	ROMK primary	HSV replic up	Tb hexokinase
CCC(CC)c1nnc(NC(=O)c2cc(C(=O)OC)cc([N+](=O)[O-])c2)s1	·	28	0.73	i	-10
CCc1cc(C(=O)c2ccccc2OC)c(N)s1	-0.11	·	·	i	-10
Cc1c(Cl)cccc1NS(=O)(=O)c1ccc2c(c1)C1C=CCC1C(c1ccc(C(=O)O)cc1)N2 (stereo not given)	0.62	·	0.55	i	52*
C/C(=N\NC(=O)CCCNc1ccc(C)cc1)c1ccccn1	-0.72	64*	0.055	i	2
CC(C)n1c(CSCc2ccc(Cl)cc2Cl)n[nH]c1=S	-0.16	·	0.42	i	-4
Cc1cccc(NC(=O)/C(C#N)=C\c2cccnc2)c1	0.29	-11	·	i	-12
CC(C)(C)NS(=O)(=O)c1ccc(CCC(=O)N2CCCC2)cc1	0.53	-78	-0.022	i	-8
